Compounds with a hit are over-represented: about 3.4% of the library has one in this group of screens.
Giardia FBPA inh-1 – blocks Giardia fructose-bisphosphate aldolase activity. purified Giardia FBPA. actives 0.71% (n = 290,000). Potency, µM (titrated, usually from 59.6 µM), without a hit: at the highest dose activity, negative = inhibition, actives largely listed as inhibitors. AID 2451; further: nearly all actives have a fitted effect of over 55% in size
Target sequence (A8B2U2 whole entry, looked up): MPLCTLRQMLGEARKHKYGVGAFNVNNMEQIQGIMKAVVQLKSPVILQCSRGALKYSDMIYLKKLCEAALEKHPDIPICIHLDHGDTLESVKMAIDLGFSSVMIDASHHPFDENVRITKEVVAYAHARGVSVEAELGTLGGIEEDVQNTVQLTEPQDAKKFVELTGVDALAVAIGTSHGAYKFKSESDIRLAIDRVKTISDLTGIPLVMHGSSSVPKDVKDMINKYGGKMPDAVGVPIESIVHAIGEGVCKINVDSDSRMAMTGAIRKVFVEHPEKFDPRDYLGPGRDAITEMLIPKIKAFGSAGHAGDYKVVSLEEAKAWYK
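40 nM FBPA preincubated 10 min at RT with compound (up to 57.5 uM final), then substrate plus GAPDH/TPI/NAD/arsenate coupling and diaphorase/resazurin added. Fluorescence read after 20 min at RT, 525/598 nm.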
AmpC inh detg – AmpC beta-lactamase inhibition with detergent present; P00811; AmpC hydrolysis of nitrocefin, absorbance 480 nm, 0.01% Triton; Potency, µM (highest dose often 114 µM), inactives show top-dose activity change, negative = inhibition, most hits filed as inhibitors; actives 0.041% (n = 370,000); AID 485294;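 further: 0% = no-compound wells and -100% = no-enzyme wells; nearly all actives have a fitted effect of over 25% in size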
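20 mM phosphate pH 7.0 + 0.01% (detergent screen) or 0.0001% Triton X-100; 5.3 nM AmpC reagent; cpd preinc 15 min RT; nitrocefin (800 uM stock) to start; A480 q20 s × 4 min; Activity was normalised to no-enzyme and no-compound control wells.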
RE007 growth inh – less growth of the S. pombe RE007 Vpr strain; Potency, µM (doses to about 92.2 µM), inactives show top-dose activity change, negative = less growth, usual class: inhibitors; actives 0.21% (n = 360,000); S. pombe RE007 Vpr strain, BacTiter-Glo ATP luminescence, 24 h; active means well fitted falling curve with a large enough effect; inconclusive means small, poorly fitted or top-dose-only effect; inactive means no such curve, though single readings can be large or run the other way; further: nearly all actives have a fitted effect of over 50% in size
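Fission yeast RE007 carrying one integrated HIV-1 vpr copy, seeded at OD 0.01 in PMG+AL medium with 23 nL pinned compound. Grown 24 h at 30 degrees; viability read by BacTiter-Glo luminescence after 5 min.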
AmpC no deterg – AmpC beta-lactamase inhibition without detergent. actives 0.52% (n = 330,000). P00811. AmpC nitrocefin hydrolysis, absorbance 480 nm, 0.0001% Triton. Potency, µM (series often up to 57.1 µM), without a hit: top-dose activity change, negative = inhibition, most hits filed as inhibitors;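 further: plate controls were no compound for no effect and no enzyme for full effect; nearly all actives have a fitted effect of over 20% in size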
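20 mM phosphate pH 7.0 + 0.01% (detergent screen) or 0.0001% Triton X-100; 5.3 nM AmpC reagent; cpd preinc 15 min RT; nitrocefin (800 uM stock) to start; A480 q20 s × 4 min; Activity was normalised to no-enzyme and no-compound control wells.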
Sm TGR block – inhibitors of Schistosoma mansoni thioredoxin glutathione reductase; Q962Y6; purified TGR, DTNB reduction, TNB absorbance 405 nm; Potency, µM (top dose mostly 114 µM), inactives show at the top dose activity change, negative = inhibition, usual class: inhibitors; actives 3% (n = 360,000); AID 485364; further: nearly all actives have a fitted effect of over 60% in size
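First, TGR (20 nM dispensed) and NADPH were mixed with compound. Second, a 15 min room-temperature incubation followed. Third, further NADPH and then DTNB were added to start the reaction. Finally, TNB absorbance was monitored kinetically.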
Giardia growth – Giardia lamblia growth inhibition | shares compounds with Giardia FBPA inh-1 | Giardia lamblia trophozoite growth inhibition | Potency, µM (series often up to 57.5 µM), for inactives: at the top dose activity change, negative = inhibition, most hits filed as inhibitors | actives 5% (n = 1,500) | AID 2785;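 further: trophozoites exposed to compound for 48 h at 37 °C; nearly all actives have a fitted effect of over 70% in size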
Mammalian tox – mammalian cytotoxicity of Giardia aldolase inhibitor hits | mammalian cell viability counter-screen, qHTS | shares compounds with Giardia FBPA inh-1 | actives 4% (n = 1,500) | Potency, µM (titrated, usually from 57.5 µM), for the others: at the top dose viability change, negative = toxicity, most hits filed as inhibitors;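 further: Chinese hamster ovary cells used as mammalian cytotoxicity surrogate; viability measured as cellular ATP by luminescence; compound exposure lasted 48 h before reading; nearly all actives have a fitted effect of over 60% in size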
Giardia FBPA inh-2 – confirmation of Giardia fructose-bisphosphate aldolase inhibitors | shares compounds with Giardia FBPA inh-1 | purified Giardia aldolase enzyme activity, qHTS | Potency, µM (top dose mostly 57.5 µM), for inactives: at the top dose activity change, negative = inhibition, usual class: inhibitors | actives 5% (n = 1,500) | AID 2787; further: nearly all actives have a fitted effect of over 45% in size
Rabbit aldolase – rabbit FBP aldolase inhibition by Giardia aldolase hits. shares compounds with Giardia FBPA inh-1. Rabbit muscle FBPA enzyme inhibition, selectivity counter-screen. Potency, µM (highest dose often 57.5 µM), without a hit: at the highest dose activity, negative = inhibition, hits mostly inhibitors. actives 4% (n = 1,500). AID 2794; further: nearly all actives have a fitted effect of over 60% in size
Target sequence (P00883 whole entry, looked up): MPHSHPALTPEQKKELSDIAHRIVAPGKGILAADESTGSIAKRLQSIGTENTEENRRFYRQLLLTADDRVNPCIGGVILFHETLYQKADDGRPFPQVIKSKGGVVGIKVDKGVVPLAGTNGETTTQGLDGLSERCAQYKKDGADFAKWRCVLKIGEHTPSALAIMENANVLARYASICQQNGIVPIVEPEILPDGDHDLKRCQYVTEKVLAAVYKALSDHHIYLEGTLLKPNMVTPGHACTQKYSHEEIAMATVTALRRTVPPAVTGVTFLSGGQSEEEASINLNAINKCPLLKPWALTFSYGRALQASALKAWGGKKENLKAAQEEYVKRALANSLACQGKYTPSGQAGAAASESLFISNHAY
GAPDH coupling – counter-screen for Giardia aldolase inhibitors: GAPDH coupling enzyme | actives 6% (n = 1,500) | GAPDH coupling enzyme counterscreen, biochemical, qHTS | shares compounds with Giardia FBPA inh-1 | AID 2795 | Potency, µM (highest dose often 57.5 µM), for inactives: at the highest dose activity change, negative = inhibition, most hits filed as inhibitors; further: nearly all actives have a fitted effect of over 55% in size
Active calls of the source: *; ? = inconclusive; / = no result given; [ ] = another dose, or the depositor's remark. Unless noted, the call rests on the fitted dose curve; in most records, active means well fitted curve in the direction sought with a large enough effect; inconclusive means small, poorly fitted or top-dose-only effect, or another doubt; inactive means no such curve, though single readings can be large; an effect the other way counts as inactive or inconclusive. Unless noted, on the % scale 0 is the no-effect control and ±100 the full control effect; potency means the concentration at half of the fitted maximal effect.

SMILES	Giardia FBPA inh-1	AmpC inh detg	RE007 growth inh	AmpC no deterg	Sm TGR block	Giardia growth	Mammalian tox	Giardia FBPA inh-2	Rabbit aldolase	GAPDH coupling
COc1ccc(CCNC(=O)CNCC2CCCO2)cc1OC (centres undefined)	16µM*	-8%	2%	0%	-12%	-25%	14%	3%	5%	8%
COc1cc(OC)c(NC2=CC(=O)C(=O)c3ccccc32)cc1Cl	?	1%	-14%	-18%	?	22µM*	21µM*	12µM*	13µM*	15µM*
[NH-]c1ncnc2c1N=C[N+]2=CC=CCO	8.9µM*	1%	/	-14%	?	-10%[38.3 µM]	8%	2%	6%	11%
CN1CCc2c1nc1ccccc1c2NC(=O)CN1CCCC1	18µM*	-15%	-1%	-19%	-4%	-4%[10.4 µM]	-6%	10%	3%	7%
COc1ccc(CC(N)c2csc(NC(=O)C(c3ccccc3)c3ccccc3)n2)cc1 (centres undefined)	/	/	-6%	/	/	/	/	/	/	/
COc1ccc(OCCN(C)CC(=O)Nc2c(C)cccc2C)cc1	14µM*	0%	-3%	11%	-20%	-10%[10.4 µM]	11%	6%	1%	11%
CN(CCc1ccccn1)Cc1ccc(Cl)cc1Cl	18µM*	-11%	-7%	-13%	0%	23%	5%	2%	0%	13%
CCC(C)NC(=O)C1CCN(C(=O)N(C)C)CC1 (centres undefined)	4%	-5%	2%	-17%	-1%	/	/	/	/	/
Cc1n[nH]c(=O)nc1N1CCc2ccccc2C1	3%	-11%	-3%	/	?	/	/	/	/	/
COCCn1nnnc1C(c1ccc2ncccc2c1)N1CCc2ccccc21 (centres undefined)	-5%	?	6%	43%	?	/	/	/	/	/
CCCSc1oc(-c2ccco2)nc1S(=O)(=O)c1ccc(Br)cc1	/	8%	/	/	-36%	/	/	/	/	/
CCN1CCN(CCCN(Cc2ccco2)C(=S)Nc2cc(Cl)ccc2C)CC1	16µM*	-11%	-6%	36%	13%	?	-9%	-4%	7%	10%
O=C1CN(C(=S)NC(=O)c2ccccc2[N+](=O)[O-])CCN1	11µM*	2%	13%	-8%	0%	?	-7%	0%	8%	12%
COc1ccc(-c2cc(C(=O)N3CCC4(CC3)OCCO4)c3ccccc3n2)cc1	/	-5%	5%	127%	-8%	/	/	/	/	/
CC(=O)Nc1ccc(NC(=O)C/C(C)=N/NC(N)=S)cc1	16µM*	-10%	-7%	-25%	-9%	-14%	9%	-2%	7%	4%
Cc1ccc(-n2ncc3c2CC(C)(C)CC3NC(=O)CCn2cncn2)cc1 (centres undefined)	/	-5%	4%	64%	0%	/	/	/	/	/
CC(=O)Oc1ccc(/C=N/NC2=NS(=O)(=O)c3ccccc32)cc1	7.9µM*	?	-7%	-23%	-14%	-26%	1%	10%	1%	12%
CC1CC(C)CN(C(=O)C2CCN(S(=O)(=O)N3CCC4(CC3)OCCO4)CC2)C1 (centres undefined)	1%	-1%	-12%	41%	4%	/	/	/	/	/
CCc1ccc(-c2csc3ncn(CC(=O)NCc4ccco4)c(=O)c23)cc1	0%	0%	10%	-15%	-22%	/	/	/	/	/
COc1ccc(OC)c(/C=N/NC2=NS(=O)(=O)c3ccccc32)c1	16µM*	-2%	-7%	-27%	-10%	-17%[10.4 µM]	-4%	1%	8%	10%
O=C(NC(=S)Nc1cccnc1)c1ccccc1	13µM*	-5%	10%	-9%	22µM*	-19%	6%	1%	11%	7%
Cc1ccc(C(=O)Oc2cc(-c3ccc4c(c3)OCO4)cc(=O)c3c(C)oc(C)c23)cc1	/	9%	/	/	?	/	/	/	/	/
CC1CCCN(S(=O)(=O)c2ccc(C(=O)Nc3nnc(-c4ccccn4)o3)cc2)C1 (centres undefined)	18µM*	1%	5%	?	4%	-17%	16%	24%	19%	8%
Cc1[nH]n(-c2ccccc2)c(=S)c1C=Nc1ccc([N+](=O)[O-])cc1	4.5µM*	-6%	39%	-16%	-25%	-1%[38.3 µM]	-8%	-23%	35µM*	?
CCn1c(C(C)NS(=O)(=O)c2ccc(Cl)cc2)n[nH]c1=S (centres undefined)	11µM*	-3%	3%	-22%	1%	14%	-6%	6%	4%	13%
SMILES	Giardia FBPA inh-1	AmpC inh detg	RE007 growth inh	AmpC no deterg	Sm TGR block	Giardia growth	Mammalian tox	Giardia FBPA inh-2	Rabbit aldolase	GAPDH coupling
O=C(O)c1ccc2cccc(O)c2n1	2.2µM*	-5%	23%	-21%	-9%	?	21%	?	-28%	?
N#C/C(=C(/O)CCl)c1nc2c(s1)CCc1ccccc1-2	14µM*	-4%	3%	-38%	7.9µM*	?	-11%	?	?	-22%
CCC1=Nc2cc(C(=O)NCc3ccco3)ccc2Sc2ccc(Cl)cc21	-8%	-8%	9%	-21%	?	/	/	/	/	/
CCc1nnc(NC(=O)CN2CC(C)OC(C)C2)s1 (centres undefined)	3.5µM*	-8%	-8%	-27%	8%	14%[10.4 µM]	-6%	3%	7%	7%
Cc1ccccc1C(=O)NC(=S)Nc1ncccn1	4.5µM*	3%	18%	-1%	11%	-15%[38.3 µM]	-24%	-19%	-14%	-11%
COc1c(O)ccc(/C=C(\C#N)c2nc3ccccc3[nH]2)c1[N+](=O)[O-]	?	-1%	-3%	1%	-1%	?	-14%	-24%	-15%	-16%
O=C(CCC1CCCN(C(=O)CCC(F)(F)F)C1)NCc1ccc(F)c(F)c1 (centres undefined)	8%	1%	-17%	-20%	25%	/	/	/	/	/
Cc1ccc(C2=NN(C(=O)CCC(=O)O)C(c3cccs3)C2)cc1 (centres undefined)	13%	-14%	1%	-24%	15%	/	/	/	/	/
Cc1ccccc1NNC(=O)C(=O)NNc1ccccc1C	16µM*	8%	33%	-18%	-23%	?	-6%	-11%	5%	8%
CCn1c(CSc2n[nH]c(N)n2)nc2cc(C(=O)O)ccc21	16µM*	5%	-17%	-24%	4%	21%	-4%	-10%	-5%	-1%
CC(=O)Nc1cn(-c2ccccc2)nc1-c1ccccc1	3%	-2%	16%	-13%	6%	/	/	/	/	/

Screening results (PubChem BioAssay)
